Assay [1] is described as follows: inhibitors of TNFa-induced NFkB p65 translocation, primary screen, imaging, HUVEC, MLSMR starter and 10KST1 sets (AID 438;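 active means inhibition above 20% together with a positive visual image hit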;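 further: compound added about 3h40 before a 20 min TNFalpha stimulation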;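 on inhibition: signal is the nuclear over cytoplasmic p65 intensity ratio per well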). To be noted: HUVEC TNFa-induced p65 nuclear translocation; cell count: measured here: nuclei count (cytotoxicity indicator), at 2.08 µM unless noted; inhibition: at 2 µM, stronger effect = higher value unless noted.
Assay [2] in a line: reduction of polyQ htt aggregates in cells – imaging, exon1htt(103Q)mCFP cells, high-content imaging, primary screen (AID 483;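 active means visual image review flags a hit and inhibition of aggregation exceeds 20%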;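 further: compound exposure lasted 3 days before fixation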;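 on nuclei count: percent of the per-plate median nuclei count of sample wells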). The following applies: exon1htt(103Q)mCFP cell line, aggregate imaging, at 2 µM; inhibition of aggregation: stronger effect = higher value; nuclei count: measured here: cell count, toxicity.
Assay [3] in a line: endothelial E-selectin expression blockers – imaging, HUVEC, immunofluorescence, MLSMR starter and 10KST1 sets, primary screen (AID 487;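 active means visually confirmed hit in the image check and inhibition above 20%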;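 on inhibition: signal is fraction of cell area covered by stained E-selectin grains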;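 on nuclei count: 100% = median nuclei count of all wells on the same plate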). The following applies: HUVEC TNFalpha-induced E-selectin immunofluorescence imaging, at 2 µM; inhibition: stronger effect = higher value; nuclei count: measured here: cell number, toxicity.
Assay [4] deals with Voltage-gated potassium channel subunit beta-2 (Rattus norvegicus) (UniProt P62483). The assay is described as follows: inhibitors of rat Kvbeta2 reductase activity – biochemical, NADPH fluorescence, primary screen (AID 622;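 active means fluorescence slope higher than the sample average by over 3 SD, cut at about -0.22 in these data, passing the limit was not always enough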;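 further: slope of raw intensity against log time taken from 70 to 1610 s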). To be noted: recombinant KvBeta, 4-cyanobenzaldehyde reduction, at 10 µM, stronger effect = higher value.
Chain of Voltage-gated potassium channel subunit beta-2 (Rattus norvegicus) (P62483 whole entry, looked up): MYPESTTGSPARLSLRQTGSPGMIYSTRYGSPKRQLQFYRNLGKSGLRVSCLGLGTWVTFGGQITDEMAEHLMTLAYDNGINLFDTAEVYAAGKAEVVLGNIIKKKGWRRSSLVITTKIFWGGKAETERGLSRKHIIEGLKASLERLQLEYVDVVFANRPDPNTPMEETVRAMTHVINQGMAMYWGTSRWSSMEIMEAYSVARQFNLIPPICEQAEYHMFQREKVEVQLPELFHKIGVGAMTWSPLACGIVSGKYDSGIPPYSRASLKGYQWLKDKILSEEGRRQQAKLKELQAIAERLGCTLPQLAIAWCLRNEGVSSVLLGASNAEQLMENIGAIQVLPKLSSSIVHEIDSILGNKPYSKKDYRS
Assay [5] has the same target. The assay is described as follows: enhancers of rat Kvbeta2 NADPH turnover – biochemical, NADPH fluorescence, primary screen (AID 623;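 active means NADPH fluorescence slope more negative than the mean of all samples by about 3 SD, 99.7% confidence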;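 further: fluorescence intensity change per second fitted from 20 to 320 s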). To be noted: Recombinant KvBeta, NADPH fluorescence decrease slope, 10 min; at 10 µM; stronger effect = lower value.
Assay [6] deals with Alpha-2C adrenergic receptor (Homo sapiens) (UniProt P18825). The assay is described as follows: compounds altering alpha2C-coupled GIRK flux – cell-based, HEK293 alpha2C/GIRK1/2, thallium flux, primary screen (AID 624).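 Further: slope of fluorescence ratio to pre-addition baseline per second over 15 to 24 s.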 To be noted: thallium flux BTC fluorescence, at 10 µM, actives lie on both sides.
Chain of Alpha-2C adrenergic receptor (Homo sapiens) (P18825 whole entry, looked up): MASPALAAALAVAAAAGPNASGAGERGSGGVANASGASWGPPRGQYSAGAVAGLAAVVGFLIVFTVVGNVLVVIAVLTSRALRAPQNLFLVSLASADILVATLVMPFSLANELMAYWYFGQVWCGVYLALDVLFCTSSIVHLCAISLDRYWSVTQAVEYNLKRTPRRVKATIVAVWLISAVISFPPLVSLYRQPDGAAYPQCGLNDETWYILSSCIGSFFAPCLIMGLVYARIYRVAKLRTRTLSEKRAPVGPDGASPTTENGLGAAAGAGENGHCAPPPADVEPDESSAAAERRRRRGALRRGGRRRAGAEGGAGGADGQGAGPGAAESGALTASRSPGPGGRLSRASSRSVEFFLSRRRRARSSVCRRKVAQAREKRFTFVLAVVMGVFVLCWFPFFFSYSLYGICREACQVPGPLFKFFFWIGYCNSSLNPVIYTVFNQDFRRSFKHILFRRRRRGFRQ
Assay [7] in a line: blockers of RIG-like receptor reporter activation – cell-based, Sendai virus stimulus, luciferase, 10K MLSCN set, TLR/RLR signaling modifier project, primary screen (AID 602276;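 active means inhibition at or above 50% at 10 µM; inactive means inhibition below 50%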;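 further: firefly luciferase from ISG56 promoter only with Renilla not read in this screen; 0% = Sendai virus plus DMSO and 100% = medium plus DMSO without virus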). To be noted: HEK293 RL24 IRF3 luciferase reporter, at 10 µM, stronger effect = higher value. For orientation: Reporter assays use an easily measured gene product as a stand-in for the process of interest.
Assay [8] in a line: TLR3 IRF3 reporter activation blockers – cell-based, poly I:C stimulus, luciferase, 10K MLSCN set, primary screen (AID 602277;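 active means inhibition of the reporter signal at or above 50%; inactive means inhibition below 50%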). The following applies: HEK293-TLR3 RL24 IRF3 luciferase reporter, at 10 µM, stronger effect = higher value.

For orientation: inhibition means the drop in the measured response relative to a control, in per cent.

The source made the active and inactive calls.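 How the source made its calls, unless noted: active means fluorescence slope after compound addition differing from the mean of all screened samples at 99.7% confidence, in either direction; inactive means the rest.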

As to `CCOc1c(P(=S)(N(C)C)N(C)C)c(C)nn1-c1ccccc1`, the cell count in assay [1] stood at 305. Further, the inhibition in assay [1] was -5.2% (inactive); in assay [3], -3.3% (inactive); in assay [7], 13.8% (inactive); in assay [8] it was 16.7% (inactive). In addition, the inhibition of aggregation in assay [2] is 4.6% (inactive). Also, the nuclei count in assay [2] was found to be 108%; in assay [3], 112%. In assay [4], the fluorescence slope is -0.345 (inactive). In addition, the NADPH fluorescence slope in assay [5] was 8e-06 (inactive). Moreover, in assay [6], the slope is 0.0033 (inactive).
Consider `CCN1c2nc3c(C)cccn3c(=O)c2CC2(C(=O)N(C)C(=O)N(C)C2=O)C1C` (configuration not stated), for which the cell count in assay [1] was 413. Also, the inhibition is 8.9% (inactive) in assay [1], 19.8% (inactive) in assay [3], 16.5% (inactive) in assay [7] and 17.7% (inactive) in assay [8]. Besides, the inhibition of aggregation in assay [2] is 8.3% (inactive). Also, the nuclei count was found to be 100% in assay [2] and 111% in assay [3]. The fluorescence slope in assay [4] was -0.477 (inactive). Moreover, the NADPH fluorescence slope in assay [5] is -5.3e-05 (inactive). Moreover, the slope in assay [6] is 0.00711 (inactive).
In assay [1], `N=C(N)c1c(O)n(C2CCCCC2)c(=O)n(C2CCCCC2)c1=O` gave a cell count of 460. The inhibition in assay [1] is -13.4% (inactive); in assay [3] it was -11% (inactive); in assay [7], 16.7% (inactive); in assay [8], 31.3% (inactive). In addition, the inhibition of aggregation in assay [2] was -10.9% (inactive). Further, the values for the nuclei count in assay [2] and in assay [3] were 102% and 89.8%, respectively. In addition, the fluorescence slope in assay [4] is -0.502 (inactive). The NADPH fluorescence slope in assay [5] is -1.1e-05 (inactive). The slope in assay [6] is 0.00599 (inactive).
Consider `CCOP(=S)(OCC)c1ccc(N(C)C)cc1`, for which, in assay [1], the cell count came out at 670. Also, the inhibition in assay [1] is -1% (inactive); in assay [3] it was -113% (inactive); in assay [7] it was -17.4% (inactive); in assay [8] it was -4.41% (inactive). Besides, in assay [2], the inhibition of aggregation was 18.4% (inactive). Besides, the figures for the nuclei count in assay [2] and in assay [3] were 68.7% and 117%, respectively. Moreover, the fluorescence slope in assay [4] is -0.572 (inactive). The NADPH fluorescence slope in assay [5] is 3.8e-05 (inactive). Besides, the slope in assay [6] is 0.00443 (inactive).
The compound `CN1CCN(c2c[nH]c(=O)[nH]c2=O)CC1` returned a cell count in assay [1] of 446. Besides, the inhibition in assay [1] is 0% (inactive); in assay [3] it was -143% (inactive); in assay [7], 2.56% (inactive); in assay [8] it was 19.8% (inactive). Further, the inhibition of aggregation in assay [2] was -25.3% (inactive). The nuclei count in assay [2] is 90.3%; in assay [3], 105%. In assay [4], the fluorescence slope was -0.495 (inactive). Further, the NADPH fluorescence slope in assay [5] is -3.4e-05 (inactive). In addition, the slope in assay [6] was 0.00648 (inactive).
In the case of `COC(=O)c1cncn1C(C)c1ccccc1` (configuration not stated), in assay [1], the cell count was 671. Besides, the inhibition in assay [1] was -3.4% (inactive); in assay [3] it was -88.8% (inactive); in assay [7], -53.9% (inactive); in assay [8] it was 13.1% (inactive). Besides, in assay [2], the inhibition of aggregation was -10.9% (inactive). Besides, the nuclei count turned out to be 97.9% in assay [2] and 110% in assay [3]. Further, the fluorescence slope in assay [4] was -0.488 (inactive). Also, the NADPH fluorescence slope in assay [5] was -2.9e-05 (inactive). Further, the slope in assay [6] was 0.0055 (inactive).
In assay [1], `Cc1ccc(C(=O)C2CN3CCC2CC3)cc1` (configuration not stated) displayed a cell count of 882. Moreover, the inhibition in assay [1] is -7.3% (inactive); in assay [3] it was -84.2% (inactive); in assay [7], 11.9% (inactive); in assay [8] it was 43.4% (inactive). For the same compound, in assay [2], the inhibition of aggregation was -13.1% (inactive). Moreover, the nuclei count was 103% in assay [2] and 111% in assay [3]. The fluorescence slope in assay [4] is -0.441 (inactive). Further, the NADPH fluorescence slope in assay [5] was -2.3e-05 (inactive). The slope in assay [6] is 0.00351 (inactive).
In the case of `O=P(OCC(F)(F)C(F)F)(N1CCCCC1)N1CCCCC1`, the cell count in assay [1] was 336. The inhibition in assay [1] is -10.1% (inactive); in assay [3], -152% (inactive); in assay [7], 7.79% (inactive); in assay [8], 9.95% (inactive). Also, the inhibition of aggregation in assay [2] is -9.4% (inactive). In addition, the nuclei count in assay [2] was 121%; in assay [3] it was 134%. For the same compound, in assay [4], the fluorescence slope is -0.5 (inactive). Further, in assay [5], the NADPH fluorescence slope is 2.3e-05 (inactive). Further, the slope in assay [6] is 0.00426 (inactive).
As to `CC(C)CC12CN3CCN(CC(C3)/C1=N/O)C2`, the cell count in assay [1] came to 291. In addition, the inhibition in assay [1] was -16.4% (inactive); in assay [3], 4.9% (inactive); in assay [7], 19.2% (inactive); in assay [8], 21.5% (inactive). In assay [2], the inhibition of aggregation was -20% (inactive). Moreover, the figures for the nuclei count in assay [2] and in assay [3] were 126% and 109%, respectively. Further, in assay [4], the fluorescence slope was -0.496 (inactive). In addition, in assay [5], the NADPH fluorescence slope was -1.4e-05 (inactive). Further, in assay [6], the slope was 0.00751 (inactive).
In assay [1], `COc1ccc(CC[n+]2cc(/N=C(\C)[O-])on2)cc1OC` showed a cell count of 648. The inhibition in assay [1] is -23.5% (inactive); in assay [3], 48.2% (inactive); in assay [7], 7.77% (inactive); in assay [8], 25.3% (inactive). For the same compound, in assay [2], the inhibition of aggregation was -6% (inactive). The nuclei count in assay [2] is 130%; in assay [3] it was 95.3%. In addition, the fluorescence slope in assay [4] was -0.574 (inactive). Moreover, in assay [5], the NADPH fluorescence slope was 6e-06 (inactive). In addition, the slope in assay [6] is 0.00583 (inactive).
On to `CC(=NCCCO)c1c(O)n(Cc2ccccc2)c(=O)[nH]c1=O`, for which, in assay [1], the cell count is 374. Further, the inhibition in assay [1] is -1.2% (inactive); in assay [3] it was -197% (inactive); in assay [7] it was 13% (inactive); in assay [8], 11% (inactive). The inhibition of aggregation in assay [2] was -15.8% (inactive). In addition, the nuclei count was determined as 113% in assay [2] and 130% in assay [3]. Moreover, the fluorescence slope in assay [4] was -0.384 (inactive). In addition, the NADPH fluorescence slope in assay [5] was -3.6e-05 (inactive). Besides, the slope in assay [6] was 0.00369 (inactive).
In assay [1], `COC(=NC1CCCC1)C(O)c1c[nH]c2ccccc12` (configuration not stated) returned a cell count of 602. In addition, the inhibition in assay [1] is 9.7% (inactive); in assay [3], -22.4% (inactive); in assay [7], 5.75% (inactive); in assay [8] it was 32.2% (inactive). The inhibition of aggregation in assay [2] was 14% (inactive). The nuclei count in assay [2] was found to be 88.5%; in assay [3], 79.7%. In addition, in assay [4], the fluorescence slope is -0.536 (inactive). The NADPH fluorescence slope in assay [5] is -2.7e-05 (inactive). In assay [6], the slope is 0.00519 (inactive).

For the origin of these results see PubChem BioAssay.
